Screening results deposited in PubChem by several laboratories.
PostGolgi yeast: phenotypic screen on post-Golgi transport, primary screen; post-Golgi transport phenotypic cell assay; inhibition, % at 10 µM; 98,000 tested, 0.9% active;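 note: yeast cells grown in 1536-well plates; yeast grown about 18 h at 30C before absorbance read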
CYP2C9 inh: blockers of cytochrome P450 2C9 activity – biochemical, luminescence, ADME assay, primary screen; P11712; CYP2C9 Supersomes, luciferin-H conversion; inhibition, % at 5 µM; 96,000 tested, 20% active;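 active = blocking of liver enzyme CYP2C9 beyond about 50% at 5 µM, limit read from the data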
CYP2C9 activ: human CYP2C9 activators, primary screen, biochemical, luminescence; activation factor at 5 µM; AID 1024, 2008; recombinant CYP2C9, luciferin-H conversion; stronger effect = higher value; factor 1 = untreated enzyme, 0 = blocked; 96,000 tested, 1.4% active; Cytochrome P450 2C9 (Homo sapiens), P11712;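 active = activation factor of 2 or more for CYP2C9 at a 5 µM dose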;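 note: 0 = sulfaphenazole-blocked wells and 1 = vehicle-only wells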
PostGolgi ctrl: growth inhibition of yeast control strain, primary screen, counter-screen for post-Golgi transport modulator project; efflux-deficient yeast background strain, growth absorbance A615, 16 h; inhibition, % at 10 µM; 98,000 tested, 5% active
CYP2C19 act: human CYP2C19 activators, primary screen, biochemical, luminescence; Cytochrome P450 2C19 (Homo sapiens), P33261; recombinant CYP2C19, luciferin-H EGE luminescence; stronger effect = higher value; 0 = fully inhibited enzyme, 1 = untreated enzyme; activation factor at 5 µM; 96,000 tested, under 10 active; AID 1025, 2008;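 active = activation factor of at least 2 at 5 µM in the primary screen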;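 note: 0 = wells with 2.5 mM tranylcypromine and 1 = vehicle-only wells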
Target sequence (P33261 whole entry, looked up): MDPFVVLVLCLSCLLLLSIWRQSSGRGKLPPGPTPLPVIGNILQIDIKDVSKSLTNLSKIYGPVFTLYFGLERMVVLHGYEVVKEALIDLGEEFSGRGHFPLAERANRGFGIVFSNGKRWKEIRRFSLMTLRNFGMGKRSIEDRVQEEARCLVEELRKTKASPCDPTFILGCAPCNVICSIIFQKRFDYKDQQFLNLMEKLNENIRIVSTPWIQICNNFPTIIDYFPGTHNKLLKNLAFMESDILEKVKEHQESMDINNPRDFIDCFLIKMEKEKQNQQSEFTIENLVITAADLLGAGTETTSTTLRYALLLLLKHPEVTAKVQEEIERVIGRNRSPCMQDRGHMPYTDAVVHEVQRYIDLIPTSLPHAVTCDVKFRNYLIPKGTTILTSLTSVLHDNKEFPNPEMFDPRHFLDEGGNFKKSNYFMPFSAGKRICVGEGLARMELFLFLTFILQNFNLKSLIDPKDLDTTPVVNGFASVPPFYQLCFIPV
CYP2C19 inh: blockers of cytochrome P450 2C19 activity – biochemical, luminescence, ADME assay, primary screen; P33261; CYP2C19 Supersomes, luciferin-H EGE luminescence, 30 min; inhibition, % at 5 µM; 96,000 tested, 21% active; AID 778, 2007;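 active = CYP2C19 inhibition above a set limit at 5 µM in the primary screen, cut at about 50% in these data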;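 note: plate controls were negative control wells for no effect and 2.5 mM tranylcypromine positive control for full effect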
* = called active by the depositor; . = not tested or not shown. Only some compounds are listed: those with a hit (about 32% of all), similar ones and a draw of the others. Cut-off read from the data, not from the text of the source, unless noted: active = inhibition above about 30%; inactive = the rest.

SMILES	PostGolgi yeast	CYP2C9 inh	CYP2C9 activ	PostGolgi ctrl	CYP2C19 act	CYP2C19 inh
COc1ccc(N(CC(=O)NCc2ccco2)S(C)(=O)=O)cc1Cl	-6.0	-20.1	1.2	4.8	0.3	66.2*
Cc1ccc2nsnc2c1S(=O)(=O)N1CCN(C(=O)C2CCCO2)CC1 (centres undefined)	11.4	14.7	0.9	-2.2	1	1.4
c1ccc(CNc2cnccn2)cc1	-9.4	.	.	-2.9	.	.
Cc1ccccc1-n1c(Cc2cccs2)n[nH]c1=S	-0.5	-4.6	1	4.7	0.8	19.0
Brc1ccccc1C1=Nn2c(nnc2-c2ccccc2)SC1	2.7	62.5*	0.4	9.4	0.1	89.7*
CCOc1ccccc1-n1nnnc1SCC(=O)Nc1cc(C)on1	-5.9	-4.4	1	1.4	0.7	32.8
COCCNC(=O)COC(=O)/C=C/c1c(C)nn(Cc2ccc(Cl)cc2Cl)c1Cl	-0.6	56.2*	0.4	15.9	0.7	25.9
CC1(c2ccc3noc(-c4ccc(Cl)cc4)c3c2)OCCO1	-11.2	15.7	0.8	2.5	0.7	34.6
Brc1ccccc1Cn1c(-c2cscn2)nc2ccccc21	5.7	15.4	0.8	53.8*	0.4	55.8*
COCCCNc1oc(COc2ccc(Cl)cc2Cl)nc1C#N	-4.3	94.4*	0.1	13.4	0	99.1*
Cc1nc2ccc(CCO)cc2s1	-3.8	.	.	1.7	.	.
COc1ccc(C2N(c3ccc(F)cc3)C(=O)C3CCCN32)cc1 (centres undefined)	3.0	41.7	0.6	20.1	0.5	48.7
CCCc1cc(C(=O)NCc2ccccc2)no1	10.2	12.4	0.9	11.1	0.4	58.3*
O=C(CCCCCN1C(=O)CCC1=O)Nc1ccc(Cl)c(C(F)(F)F)c1	-16.5	30.4	0.7	-5.6	0.3	69.4*
Cc1nc2ccccc2n1S(=O)(=O)c1ccc(S(=O)(=O)N2CCCCCC2)cc1	-3.7	25.7	0.7	-0.8	0.9	10.7
CN(C)C(=O)COc1ccc2ccc(=O)oc2c1	3.7	-16.2	1.2	-7.5	1	-4.0
Cc1c(C#N)c2ccccc2n1CC(=O)N1CCCc2ccccc21	-6.2	91.9*	0.1	13.4	0.7	32.2
O=C(CCNc1cccc(Cl)c1)c1cccs1	0.3	13.4	0.9	11.5	0.6	36.1
Cn1c(C(=O)N2CCc3ccccc3C2)cc2c(=O)n3ccccc3nc21	14.9	49.1	0.5	19.9	0.3	65.8*
O=C(c1ccc(S(=O)(=O)Nc2ccccc2)cc1)N1CCOCC1	-7.1	7.9	0.9	7.8	0.8	19.4
CCCCCC(=O)NC(=S)Nc1ccccc1C(=O)OC	10.7	12.0	0.9	8.1	0.7	28.2
CCOC(=O)c1ccc(NC(=O)CCc2nc(-c3ccccc3)no2)cc1	2.4	50.3*	0.5	9.4	0.9	5.9
CCC(CC)C(=O)Nc1cccc(/C(C)=N/NC(=O)c2ccccc2Cl)c1	7.5	41.7	0.6	-1.1	0.5	51.3*
O=C(NC1CCCC1)c1ccc(CSCc2ccccc2F)o1	21.8	86.5*	0.1	19.4	0.1	92.5*
CCCc1nnc(NC(=O)C2CCCO2)s1 (centres undefined)	2.6	5.9	0.9	6.3	0.9	8.0
SMILES	PostGolgi yeast	CYP2C9 inh	CYP2C9 activ	PostGolgi ctrl	CYP2C19 act	CYP2C19 inh
CCCCc1[nH]c(=O)c(C#N)c2c1CSC(C)(C)C2	-4.0	36.7	0.6	16.1	0.4	63.4*
CC1CCN(C(=O)Cn2c(=O)n(CCc3ccccc3)c(=O)c3ccccc32)CC1	20.9	39.0	0.6	43.4*	0.9	5.0
CCN(CC)S(=O)(=O)c1cccc(C(=O)NC(C(=O)Nc2nnc(C)s2)C(C)C)c1 (centres undefined)	-7.3	78.1*	0.2	3.9	0.6	43.1
COc1ccc(CCNC(=S)Nc2cc(C)ccc2C)cc1	6.2	53.8*	0.5	-2.2	0.3	67.0*
Cc1ccc(CS(=O)(=O)CCC(=O)NCCN2CCCC2)cc1	2.8	16.1	0.8	0.6	1.1	-5.9
Cc1cc(C)c(NC(=O)CCCOC(=O)C2=COCCO2)c(C)c1	-5.0	17.5	0.8	0.0	0.7	31.3
CC(=O)Oc1ccc2ccccc2c1C(NC(=O)Cc1ccccc1)c1ccc(Cl)cc1 (centres undefined)	10.5	63.1*	0.4	18.5	0.5	48.3
CSCCC(NC(=O)c1ccco1)C(=O)OC(C)C(=O)NC(=O)NC1CCCCC1 (centres undefined)	2.1	65.2*	0.3	5.7	0.7	31.1
CCN1CCCC1CNC(=O)C(=O)Nc1ccccc1OC (centres undefined)	7.3	-5.5	1.1	3.9	1	-3.5
Clc1ccc(OCc2cc(-c3ccccc3)no2)c(Cl)c1	-16.8	-5.4	1.1	4.8	1.1	-12.6
Cc1nnc(SCC(=O)N2CCC(c3noc4ccc(F)cc34)CC2)s1	-3.2	37.4	0.6	11.9	1	-2.5
CCOP(=O)(OCC)c1nc(/C=C/c2ccccc2)oc1NCc1ccccc1	-10.1	35.7	0.6	4.5	0.4	55.7*
Cc1ccc(OCC(=O)NNC(=O)C2CCN(c3nc(C)cc(C)n3)CC2)cc1	5.5	-0.1	1	2.6	0.9	12.4
CCOC(=O)N1CCN(C(=O)COc2ccccc2OC)CC1	2.8	-1.2	1	1.5	0.7	28.1
CCOc1ccc(NC(=O)CCNS(=O)(=O)c2ccc(Br)s2)cc1	-6.1	-41.2	1.4	-1.4	0.9	7.0
COc1ccc(CCNC(=O)CN2CCC(C)CC2)cc1OC	4.5	3.5	1	3.0	0.6	36.6
COc1ccc(CCNC(=O)CN2CCCc3ccccc32)cc1OC	3.9	59.3*	0.4	-2.4	0.3	74.3*
Cc1ccc(S(=O)(=O)N2CCCC2C(=O)Oc2ccccc2)cc1 (centres undefined)	-8.0	-9.8	1.1	18.6	0.2	75.3*
Cc1ccc(NC(=O)CSC2=C(C#N)C(c3ccc4c(c3)OCO4)CC(=O)N2)cc1C (centres undefined)	5.1	.	.	12.2	.	.
CC(=O)N1c2ccc(S(=O)(=O)CCC(=O)O)cc2CC1C (centres undefined)	-6.2	-12.0	1.1	9.6	1.1	-14.3
Cc1ccc(N(C(=O)c2cccs2)C2C=CS(=O)(=O)C2)cc1 (centres undefined)	-6.2	-2.8	1	-3.2	0.8	15.6
O=C(Cn1c(=O)n(-c2ccccc2)c(=O)n1CC(=O)N1CCCCC1)N1CCCCC1	18.3	4.4	1	-3.8	1	1.9
